# In the supplement of paper PMC10849652:
# About 7,900 targets were measured; listed, in parts, are those with a hit and a random draw of the rest. About 0.6% of all pairs of compound and target were hits. Unmarked numbers belong to inactive results.
# Compound: CN1CCN(c2nc(C3=C(c4c[nH]c5ccccc45)C(=O)NC3=O)c3ccccc3n2)CC1 [sotrastaurin]
# Assay: log2 fold change, soluble protein after heating vs DMSO (PISA); higher = thermal stabilisation; K562 cells, 10 uM, 30 min; active = over 0.2 and 3.5 SD of the protein, either way, in both replicates (recomputed)
# Procedure, shortened: (§1)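 Aliquots of K562 cells (2×10^6 cells/mL) treated with 10 μM compound for 30 min were heated for 3 min over 48°C-58°C. After pooling and extraction in PBS with 0.5% NP-40 at 4°C, soluble protein from a 21,000xg, 90 min spin was quantified by TMTpro 16plex LC-MS/MS with channel sums equalised. Thermal stability is expressed against control samples, from duplicates, as a log2 fold change.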
# UniProt Q9NYB0, sequence (Q9NYB0 whole entry, looked up): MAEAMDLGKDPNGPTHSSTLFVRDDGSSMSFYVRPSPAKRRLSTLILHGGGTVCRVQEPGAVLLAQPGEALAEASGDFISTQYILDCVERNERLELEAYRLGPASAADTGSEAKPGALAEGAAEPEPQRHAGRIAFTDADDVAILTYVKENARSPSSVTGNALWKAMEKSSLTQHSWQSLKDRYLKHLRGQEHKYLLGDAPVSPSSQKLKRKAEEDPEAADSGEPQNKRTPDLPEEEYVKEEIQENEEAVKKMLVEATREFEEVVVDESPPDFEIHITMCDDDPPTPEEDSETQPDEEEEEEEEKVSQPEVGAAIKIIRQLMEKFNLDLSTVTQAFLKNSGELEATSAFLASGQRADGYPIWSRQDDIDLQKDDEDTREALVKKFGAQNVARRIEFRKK
# UniProt O00506, sequence (O00506 whole entry, looked up): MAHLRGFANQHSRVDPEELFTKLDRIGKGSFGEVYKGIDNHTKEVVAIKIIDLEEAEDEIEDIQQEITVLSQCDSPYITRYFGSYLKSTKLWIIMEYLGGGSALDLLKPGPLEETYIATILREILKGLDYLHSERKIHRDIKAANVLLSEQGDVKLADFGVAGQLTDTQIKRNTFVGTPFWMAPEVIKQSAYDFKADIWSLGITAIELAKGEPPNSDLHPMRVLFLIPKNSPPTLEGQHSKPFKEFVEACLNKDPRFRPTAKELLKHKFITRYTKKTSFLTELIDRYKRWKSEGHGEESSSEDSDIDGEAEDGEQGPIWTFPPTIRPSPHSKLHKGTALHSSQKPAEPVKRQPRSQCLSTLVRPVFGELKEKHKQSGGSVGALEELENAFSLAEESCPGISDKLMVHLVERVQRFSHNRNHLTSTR
# UniProt O14975, sequence (O14975 whole entry, looked up): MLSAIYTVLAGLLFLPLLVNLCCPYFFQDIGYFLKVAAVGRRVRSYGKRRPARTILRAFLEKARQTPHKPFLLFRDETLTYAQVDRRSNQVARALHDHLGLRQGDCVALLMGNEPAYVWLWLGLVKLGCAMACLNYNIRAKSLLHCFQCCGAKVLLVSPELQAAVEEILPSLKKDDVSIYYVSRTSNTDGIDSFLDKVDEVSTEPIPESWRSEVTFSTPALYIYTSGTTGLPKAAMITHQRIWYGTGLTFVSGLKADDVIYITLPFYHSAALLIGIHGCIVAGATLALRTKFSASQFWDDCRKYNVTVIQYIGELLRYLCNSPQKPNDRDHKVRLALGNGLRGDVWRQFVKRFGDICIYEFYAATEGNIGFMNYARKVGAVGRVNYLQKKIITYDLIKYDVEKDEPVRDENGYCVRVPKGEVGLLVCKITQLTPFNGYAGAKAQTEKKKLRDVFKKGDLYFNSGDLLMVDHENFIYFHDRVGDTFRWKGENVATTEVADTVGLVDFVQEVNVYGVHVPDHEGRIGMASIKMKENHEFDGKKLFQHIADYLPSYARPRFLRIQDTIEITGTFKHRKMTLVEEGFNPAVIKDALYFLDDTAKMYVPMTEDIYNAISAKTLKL
# UniProt Q658P3, sequence (Q658P3 whole entry, looked up): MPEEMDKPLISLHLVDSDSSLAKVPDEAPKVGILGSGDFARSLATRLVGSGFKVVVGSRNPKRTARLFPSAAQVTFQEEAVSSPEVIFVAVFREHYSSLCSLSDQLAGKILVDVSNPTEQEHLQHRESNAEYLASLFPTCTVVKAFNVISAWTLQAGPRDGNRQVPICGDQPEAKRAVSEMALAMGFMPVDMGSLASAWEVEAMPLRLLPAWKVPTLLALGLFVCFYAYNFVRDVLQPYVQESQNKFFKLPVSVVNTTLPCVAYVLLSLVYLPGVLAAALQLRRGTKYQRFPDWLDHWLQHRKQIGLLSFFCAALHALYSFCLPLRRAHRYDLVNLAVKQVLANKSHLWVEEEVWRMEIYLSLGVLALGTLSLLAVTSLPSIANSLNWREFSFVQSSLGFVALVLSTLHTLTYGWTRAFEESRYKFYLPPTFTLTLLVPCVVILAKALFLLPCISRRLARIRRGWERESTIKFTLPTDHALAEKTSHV
# UniProt P23497, sequence (P23497 whole entry, looked up): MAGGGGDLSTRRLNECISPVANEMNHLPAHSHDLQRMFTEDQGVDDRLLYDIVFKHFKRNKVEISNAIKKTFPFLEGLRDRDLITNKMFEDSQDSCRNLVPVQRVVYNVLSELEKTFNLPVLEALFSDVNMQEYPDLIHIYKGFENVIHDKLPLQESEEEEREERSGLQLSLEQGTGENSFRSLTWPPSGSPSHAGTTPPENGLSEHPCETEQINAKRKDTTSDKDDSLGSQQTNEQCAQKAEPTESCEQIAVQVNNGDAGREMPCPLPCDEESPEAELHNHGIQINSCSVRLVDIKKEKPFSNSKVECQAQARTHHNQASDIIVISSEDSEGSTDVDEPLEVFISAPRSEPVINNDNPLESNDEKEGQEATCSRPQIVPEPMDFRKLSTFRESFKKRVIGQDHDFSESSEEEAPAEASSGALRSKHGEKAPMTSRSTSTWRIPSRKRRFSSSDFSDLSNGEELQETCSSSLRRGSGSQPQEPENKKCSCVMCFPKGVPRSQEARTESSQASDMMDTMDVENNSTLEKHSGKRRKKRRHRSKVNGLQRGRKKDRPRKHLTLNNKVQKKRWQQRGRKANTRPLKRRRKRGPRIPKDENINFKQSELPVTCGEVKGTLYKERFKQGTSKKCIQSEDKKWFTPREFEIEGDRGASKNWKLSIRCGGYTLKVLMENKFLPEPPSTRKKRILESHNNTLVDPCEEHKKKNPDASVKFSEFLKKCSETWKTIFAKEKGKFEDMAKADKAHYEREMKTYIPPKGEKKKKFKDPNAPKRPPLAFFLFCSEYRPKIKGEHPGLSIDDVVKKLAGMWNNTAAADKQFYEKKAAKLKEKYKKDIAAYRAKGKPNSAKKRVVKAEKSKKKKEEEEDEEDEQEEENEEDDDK
# UniProt Q9NZD8, sequence (Q9NZD8 whole entry, looked up): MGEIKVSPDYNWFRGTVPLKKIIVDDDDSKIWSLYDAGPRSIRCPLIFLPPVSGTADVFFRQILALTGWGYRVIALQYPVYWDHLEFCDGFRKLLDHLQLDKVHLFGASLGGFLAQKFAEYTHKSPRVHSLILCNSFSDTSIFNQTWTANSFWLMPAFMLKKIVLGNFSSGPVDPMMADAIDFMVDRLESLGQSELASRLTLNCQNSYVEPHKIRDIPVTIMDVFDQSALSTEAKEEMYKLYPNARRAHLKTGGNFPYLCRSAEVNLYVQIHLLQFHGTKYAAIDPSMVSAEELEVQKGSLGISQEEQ
# UniProt Q13043, sequence (Q13043 whole entry, looked up): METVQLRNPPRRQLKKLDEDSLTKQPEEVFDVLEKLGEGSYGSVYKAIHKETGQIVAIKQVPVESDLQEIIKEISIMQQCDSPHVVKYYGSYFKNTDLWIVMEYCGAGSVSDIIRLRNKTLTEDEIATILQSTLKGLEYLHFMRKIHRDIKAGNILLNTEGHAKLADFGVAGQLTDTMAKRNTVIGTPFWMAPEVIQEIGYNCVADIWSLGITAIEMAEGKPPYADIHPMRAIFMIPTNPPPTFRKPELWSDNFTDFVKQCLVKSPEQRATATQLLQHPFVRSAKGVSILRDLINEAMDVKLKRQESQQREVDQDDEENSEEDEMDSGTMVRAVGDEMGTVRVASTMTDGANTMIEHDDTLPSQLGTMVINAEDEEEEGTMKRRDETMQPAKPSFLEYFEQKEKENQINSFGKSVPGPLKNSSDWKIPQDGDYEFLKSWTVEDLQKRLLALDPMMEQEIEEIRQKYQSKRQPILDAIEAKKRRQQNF
# UniProt P51692, sequence (P51692 whole entry, looked up): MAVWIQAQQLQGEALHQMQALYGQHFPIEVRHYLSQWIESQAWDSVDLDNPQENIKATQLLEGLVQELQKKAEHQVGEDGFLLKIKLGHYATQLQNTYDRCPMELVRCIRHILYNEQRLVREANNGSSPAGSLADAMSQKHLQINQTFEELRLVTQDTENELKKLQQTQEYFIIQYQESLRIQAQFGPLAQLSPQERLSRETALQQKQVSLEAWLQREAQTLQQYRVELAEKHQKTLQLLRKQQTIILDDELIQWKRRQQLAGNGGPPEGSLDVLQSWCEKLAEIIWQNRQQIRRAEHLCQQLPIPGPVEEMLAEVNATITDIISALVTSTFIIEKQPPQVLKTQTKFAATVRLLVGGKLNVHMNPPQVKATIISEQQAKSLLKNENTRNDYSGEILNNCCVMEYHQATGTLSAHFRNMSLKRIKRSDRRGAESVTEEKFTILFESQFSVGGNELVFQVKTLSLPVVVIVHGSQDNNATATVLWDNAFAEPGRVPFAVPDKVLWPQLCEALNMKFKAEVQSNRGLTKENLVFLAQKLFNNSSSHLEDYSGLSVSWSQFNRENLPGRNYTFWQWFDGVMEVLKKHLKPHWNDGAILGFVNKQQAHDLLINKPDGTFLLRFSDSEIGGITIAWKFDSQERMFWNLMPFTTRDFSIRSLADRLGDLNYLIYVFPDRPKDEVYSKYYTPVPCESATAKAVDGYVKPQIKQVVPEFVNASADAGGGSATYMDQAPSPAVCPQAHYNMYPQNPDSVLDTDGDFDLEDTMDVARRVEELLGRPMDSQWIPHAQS
# UniProt O43615, sequence (O43615 whole entry, looked up): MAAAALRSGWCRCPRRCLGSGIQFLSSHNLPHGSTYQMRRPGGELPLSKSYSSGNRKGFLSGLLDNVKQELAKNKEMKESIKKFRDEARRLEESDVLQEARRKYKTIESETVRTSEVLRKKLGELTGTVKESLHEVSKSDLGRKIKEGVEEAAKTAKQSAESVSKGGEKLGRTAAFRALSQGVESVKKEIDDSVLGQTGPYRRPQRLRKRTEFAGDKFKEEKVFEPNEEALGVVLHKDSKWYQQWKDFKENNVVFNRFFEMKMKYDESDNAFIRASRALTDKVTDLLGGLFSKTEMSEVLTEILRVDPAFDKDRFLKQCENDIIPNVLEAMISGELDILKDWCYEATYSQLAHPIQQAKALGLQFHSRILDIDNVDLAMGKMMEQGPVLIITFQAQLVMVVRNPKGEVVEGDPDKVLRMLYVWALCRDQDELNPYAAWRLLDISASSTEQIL
# UniProt P63165, sequence (P63165 whole entry, looked up): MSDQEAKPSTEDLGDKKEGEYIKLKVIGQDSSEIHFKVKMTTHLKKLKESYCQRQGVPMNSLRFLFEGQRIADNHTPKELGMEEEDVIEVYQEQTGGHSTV
row,Target,log2 fold change
1,TERF2IP (UniProt Q9NYB0),-0.065
2,TGFBR1 isoform 2 (UniProt P36897),0.026
3,SLC25A39 (UniProt Q9BZJ4),-0.076
4,SLC27A2 (UniProt O14975),0.005
5,STAT5B (UniProt P51692),-0.083
6,TBC1D15 isoform 3 (UniProt Q8TC07),-0.117
7,TELO2 (UniProt Q9Y4R8),-0.211
8,SQSTM1 (UniProt Q13501),-0.073
9,TBC1D5 isoform 2 (UniProt Q92609),-0.169
10,SRI (UniProt P30626),-0.017
11,STAT3 (UniProt P40763),-0.144
12,SRPRA (UniProt P08240),-0.006
13,TAOK1 (UniProt Q7L7X3),-0.013
14,STK26 (UniProt Q9P289),0.009
15,STK4 (UniProt Q13043),0.029
16,STXBP2 isoform 3 (UniProt Q15833),-0.242
17,SRPRB (UniProt Q9Y5M8),-0.036
18,TIMM29 (UniProt Q9BSF4),0.051
19,SPG11 (UniProt Q96JI7),0.055

row,Target,log2 fold change
1,SLC25A36 (UniProt Q96CQ1),-0.057
2,SLC25A42 (UniProt Q86VD7),0.023
3,TAMM41 isoform 3 (UniProt Q96BW9),-0.003
4,SRSF4 (UniProt Q08170),0.028
5,SNRNP27 (UniProt Q8WVK2),0.048
6,TJP2 isoform 7 (UniProt Q9UDY2),-0.151
7,STEAP3 isoform 2 (UniProt Q658P3),-0.027
8,SP100 isoform 4 (UniProt P23497),-0.003
9,SPG21 (UniProt Q9NZD8),-0.005
10,TIMM44 (UniProt O43615),-0.132
11,TBC1D23 (UniProt Q9NUY8),-0.073
12,SPAG9 (UniProt O60271),-0.037
13,SNRPB2 (UniProt P08579),0.041
14,SNX6 (UniProt Q9UNH7),0.026
15,STK25 (UniProt O00506),0.088
16,TJP1 (UniProt Q07157),-0.064
17,STK11IP (UniProt Q8N1F8),-0.138
18,SUMO1 (UniProt P63165),0.011
19,TM9SF2 (UniProt Q99805),-0.01

# Compound: CN1CC[C@H](c2c(O)cc(O)c3c(=O)cc(-c4ccccc4Cl)oc23)[C@H](O)C1 [alvocidib]
# Assay: as above
# Procedure, shortened: as §1
row,Target,log2 fold change
1,TERF2IP (UniProt Q9NYB0),-0.106
2,TGFBR1 isoform 2 (UniProt P36897),-0.009
3,SLC25A39 (UniProt Q9BZJ4),0.134
4,SLC27A2 (UniProt O14975),-0.079
5,STAT5B (UniProt P51692),-0.023
6,TBC1D15 isoform 3 (UniProt Q8TC07),-0.054
7,TELO2 (UniProt Q9Y4R8),-0.015
8,SQSTM1 (UniProt Q13501),-0.149
9,TBC1D5 isoform 2 (UniProt Q92609),-0.077
10,SRI (UniProt P30626),-0.062
11,STAT3 (UniProt P40763),-0.112
12,SRPRA (UniProt P08240),-0.014
13,TAOK1 (UniProt Q7L7X3),-0.077
14,STK26 (UniProt Q9P289),0.018
15,STK4 (UniProt Q13043),-0.01
16,STXBP2 isoform 3 (UniProt Q15833),-0.113
17,SRPRB (UniProt Q9Y5M8),0.002
18,TIMM29 (UniProt Q9BSF4),-0.068
19,SPG11 (UniProt Q96JI7),0.28

row,Target,log2 fold change
1,SLC25A36 (UniProt Q96CQ1),-0.018
2,SLC25A42 (UniProt Q86VD7),0
3,TAMM41 isoform 3 (UniProt Q96BW9),0.027
4,SRSF4 (UniProt Q08170),0.135
5,SNRNP27 (UniProt Q8WVK2),0.062
6,TJP2 isoform 7 (UniProt Q9UDY2),-0.067
7,STEAP3 isoform 2 (UniProt Q658P3),-0.059
8,SP100 isoform 4 (UniProt P23497),-0.117
9,SPG21 (UniProt Q9NZD8),-0.097
10,TIMM44 (UniProt O43615),-0.044
11,TBC1D23 (UniProt Q9NUY8),-0.053
12,SPAG9 (UniProt O60271),-0.047
13,SNRPB2 (UniProt P08579),0.124
14,SNX6 (UniProt Q9UNH7),-0.112
15,STK25 (UniProt O00506),0.028
16,TJP1 (UniProt Q07157),-0.114
17,STK11IP (UniProt Q8N1F8),-0.184
18,SUMO1 (UniProt P63165),0.12
19,TM9SF2 (UniProt Q99805),-0.039
